According to PubChem BioAssay (NCI):
Values joined by “and” are separate entries in the source; they are usually repeats but may differ in a detail not shown here. Equal entries are not always repeated. About 83,000 compounds went through this panel and 20% of them were active in at least one assay; those are over-represented in the sample as a whole.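 Assay: single dose, 48 h. Readout: percent growth (0 = no net growth; negative = cell death). Active: <10.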 Unmarked numbers belong to inactive results.

Each compound was assayed on NCI/ADR-RES ovarian (assay: NCI-60 one-dose screen, 48 h (100 = growth as untreated, 0 = no growth, -100 = all killed)). Settings: 10 µM unless noted.

Row | Structure (SMILES) | growth
1 | C=CC[PH+](c1ccccc1)c1ccccc1.C=CC[PH+](c1ccccc1)c1ccccc1.[Pt+2].[S-]c1ncccn1.[S-]c1ncccn1 | 39.6%
2 | CC(=O)Nc1nc2c(s1)C1=CC[C@H]3[C@@H]4CC[C@H](OC(C)=O)[C@@]4(C)CC[C@@H]3[C@@]1(C)CC2 | 43.4%
3 | C[C@]12CCC(=O)C[C@@H]1CC[C@@H]1[C@@H]2CC[C@]2(C)[C@@H](OC(=O)N(CCCl)N=O)CC[C@@H]12 | 25%
4 | C[N+]1(C)CCCC1c1cccnc1 (stereo not given) | 111%
5 | O=[N+]([O-])c1cc(Br)c(O)c(Br)c1 | 104%
6 | Nc1ccc(S(=O)(=O)F)cc1 | 107%
7 | Cc1cc(N(CCCl)CCCl)ccc1/C=N\NC(=O)c1cccnc1 | 81.6% and 82.4%
8 | CNC(=O)O/N=C(\SC)C(=O)N(C)C | 96.4%
9 | N#CC(C#N)=Cc1cccc(F)c1 | 107%
10 | CCC1(CCSC#N)C(=O)NC(=O)NC1=O | 104%
